Source: PubChem BioAssay AID504329 (Southern Research Specialized Biocontainment Screening …, 2011)
About 1,000 (0.29%) of roughly 340,000 compounds were called active. These entries were drawn from the full list. Results with a measured potency or affinity are listed apart. A number with no mark means an inactive call. Rule as the data show it: inconclusive = inhibition above about 27% without an active follow-up result; inactive = below that.

Assay: NS1A inhibition, H1N1 influenza, cell based functional assay (AID 504329)
Details: percent inhibition, at 12.5 µM, active compounds read high

Structure (SMILES) | inhibition
Cc1c(Cl)c(C(F)(F)F)nn1CC(=O)NN | 3.69%
O=C(NCc1ccccn1)/C(=C/c1ccco1)NC(=O)c1ccccc1 | 1.38%
CCOC(=O)N1CCN(C(=O)c2sc3nc(-c4ccc(F)cc4)cn3c2C)CC1 | -1.44%
O=C(Cc1ccccc1)Nn1c(-c2ccccc2F)nc2ccccc2c1=O | -1.28%
CC1(O)CC2CC1C(C(=O)O)C2C(=O)O (stereo not drawn) | -2.28%
CCn1cc([N+](=O)[O-])c(C(=O)N2CCCc3ccccc32)n1 | 4.06%
COc1ccc(F)cc1S(=O)(=O)n1cnc2ccccc21 | 2.94%
CCOc1ccc(OCCCC(=O)O)cc1 | -12.4%
COC(=O)c1ccc(N2CCN(C)CC2)c(NC(=O)c2ccc(-c3ccc(Cl)cc3)o2)c1 | -4.26%
CN1CCN(c2ccc(NC(=O)c3ccc(-c4ccc(Cl)cc4)o3)cc2)CC1 | 6.66%
N#C/C(=C\c1ccc(OCc2ccccc2)cc1)C(N)=O | 4.02%
CCn1c(=O)n(CC)c2cc(N3CCCC3)c(NC(=O)c3cc(Cl)ccc3OC)cc21 | 12.7%
CN1CCN(/N=C/c2ccc(-c3ccccc3)cc2)CC1 | 10.8%
CN1CCN(/N=C/c2cccc(Cl)c2Cl)CC1 | 3.86%
Cc1ccc(C)c(OCCSc2nnc(C)c(=O)[nH]2)c1 | -14.8%
Cc1ccc(S(=O)(=O)N2CCCC(C(=O)N3CCC4(CC3)OCCO4)C2)cc1 (stereo not drawn) | 2.04%
COc1ccc(S(=O)(=O)N(CCC(=O)O)Cc2ccccc2)cc1 | -3.39%
O=C(N/N=C/c1cc(Br)c(O)c(Br)c1)c1cccnc1 | -2.33%
O=C(N/N=C/c1cc(Br)c(Br)o1)c1cccnc1 | 4.32%
O=C(N/N=C/c1cc2c(cc1Br)OCO2)c1cccnc1 | 3.42%
COc1cc(/C=N/NC(=O)c2cccnc2)cc(Br)c1O | 3.86%
Cc1ccc(N(CC(=O)NCc2ccccn2)S(=O)(=O)c2ccccc2)cc1Cl | -3.75%
Cc1ccc(NC(=O)CCN2C(=O)CSC2=O)cc1 | -13.2%
CCCCN1C(=O)/C(=C2/Sc3ccc(OC)cc3N2CC)SC1=S | -6.84%

Structure (SMILES) | inhibition
COc1ccc2c(c1)-c1c(sn(-c3ccccc3)c1=S)C(C)(C)N2 | 0.13%
COc1cc2c3c(c1)-c1c(sn(-c4cc(OC)ccc4OC)c1=S)C(C)(C)N3C(=O)C2=O | 7.42%
COc1ccc(N2CCN(C(=O)c3ccc(Cl)c(S(=O)(=O)N4CCOCC4)c3)CC2)cc1 | -0.24%
CN(C)c1c(-c2ccccc2)cc(-c2ccccc2)[nH]c1=O | -13.7%
O=C1/C(=C/c2ccc([N+](=O)[O-])cc2)C=C(c2ccccc2)N1c1ccccc1 | 16.3%
O=C(O)c1cccc(N2C(=O)/C(=C/c3ccc([N+](=O)[O-])cc3)C=C2c2ccccc2)c1 | 15.9%
CSCCC(NC(=O)c1ccccc1)C(=O)N1CCN(C(=O)c2ccccc2)CC1 (stereo not drawn) | -5.85%
C[C@H](CO)N1C[C@H](C)[C@@H](CN(C)S(=O)(=O)c2ccc(F)cc2)Oc2c(NS(=O)(=O)c3ccccc3)cccc2C1=O | -4.12%
Cc1oc(-c2cccc(Cl)c2)nc1CN1CCC(C(=O)NCc2cccnc2)CC1 | 9.09%
COc1ccccc1NC(=O)CN1CCN(CC(=O)Nc2ccc(F)cc2)CC1 | 1.85%
CCOc1ccc(NC(=O)CN2CCN(CC(=O)Nc3ccccc3OC)CC2)cc1 | -5.69%
CCOC(=O)c1c(NC(=O)CN2CCN(C(=O)c3ccco3)CC2)sc(C)c1C | -5.18%
CC[n+]1c(/C=C/Nc2ccccc2)sc2ccccc21 | 11.6%
CC/C(=C/c1sc2ccccc2[n+]1CC)SC | -0.17%
CC[n+]1c(/C=C(\C)OC)sc2ccccc21 | -2.73%
CCN1/C(=C\C=C(C(C)=O)C(C)=O)Sc2ccccc21 | 3.69%
CC[n+]1c(/C=C(\C)SC)sc2ccccc21 | 3.81%
CC[n+]1c(/C=C(/C)SC)sc2ccccc21 | -2.81%
Cc1nn(C(C)C(=O)NNC(=S)Nc2ccc(F)cc2)c(C)c1[N+](=O)[O-] (stereo not drawn) | 6.47%
Cc1c(O)ccc(C(=O)CN2CCN(c3ccccc3F)CC2)c1O | -1.8%
CC(C)(C)c1ccc(C(=O)NCCCNC(=O)c2cccnc2)cc1 | -2.72%
Cc1sc2nc(-c3ccccn3)[nH]c(=O)c2c1-c1ccccc1 | -4.3%
CCN(CC)C(=O)c1sc2nc(-c3ccccn3)[nH]c(=O)c2c1C | -6.6%
Cc1cc(C)c(S(=O)(=O)N2CCCC(C(=O)N3CCOCC3)C2)c(C)c1 (stereo not drawn) | -9.55%
